# Measurements reported in article PMC7862700, “An all-to-all approach to the identification of sequence-specific readers for epigenetic DNA modifications on cytosine”.
# Tests used:
# Experiment in all cases: DAPPL (digital affinity profiling via proximity ligation, sequencing); 10 mM Tris-HCl pH 7.5, 50 mM NaCl, 1 mM DTT, 4% glycerol, room temperature, 30 min; GST-TFs on glutathione beads, 16-mer random dsDNA library, 0.1% formaldehyde crosslink after washing; high values mean tight binding
# FLI1 = target: T1, FLI1 (Homo sapiens, UniProt Q01543 1-452); settings: protein: recombinant; tags: N-terminal GST; dsDNA, one strand shown
# T1 sequence: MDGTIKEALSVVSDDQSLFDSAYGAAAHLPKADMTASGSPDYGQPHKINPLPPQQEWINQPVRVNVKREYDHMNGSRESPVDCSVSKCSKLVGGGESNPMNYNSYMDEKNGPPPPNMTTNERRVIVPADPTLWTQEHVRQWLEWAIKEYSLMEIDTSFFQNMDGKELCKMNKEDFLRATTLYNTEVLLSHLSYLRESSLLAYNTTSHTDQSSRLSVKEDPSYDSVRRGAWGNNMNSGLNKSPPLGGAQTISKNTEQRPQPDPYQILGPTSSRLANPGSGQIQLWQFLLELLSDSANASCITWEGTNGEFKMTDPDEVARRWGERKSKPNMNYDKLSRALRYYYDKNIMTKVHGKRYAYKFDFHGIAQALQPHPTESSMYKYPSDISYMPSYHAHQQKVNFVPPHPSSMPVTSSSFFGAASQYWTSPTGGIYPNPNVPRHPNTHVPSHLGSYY
# Outline: (§1)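 A tag-only sample was pooled with DNA-barcoded human transcription factors that had been expressed in yeast as GST fusions and captured on glutathione beads. The pools were incubated for 30 min at room temperature with 200 nmole of a random double-stranded 16-mer DNA library in Tris/NaCl/DTT/glycerol buffer, then washed, crosslinked with 0.1% formaldehyde, proximity-ligated (BsaI/T4 ligase, 1 h, 37 °C), PCR-amplified and sequenced on an Illumina NextSeq500. Binding signal is each hexamer's read frequency for a factor divided by its frequency for the tag-only sample.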
# ELK1 = target: T2, ELK1 (Homo sapiens, UniProt P19419 1-428); settings: protein: recombinant; tags: N-terminal GST; dsDNA, one strand shown
# T2 sequence: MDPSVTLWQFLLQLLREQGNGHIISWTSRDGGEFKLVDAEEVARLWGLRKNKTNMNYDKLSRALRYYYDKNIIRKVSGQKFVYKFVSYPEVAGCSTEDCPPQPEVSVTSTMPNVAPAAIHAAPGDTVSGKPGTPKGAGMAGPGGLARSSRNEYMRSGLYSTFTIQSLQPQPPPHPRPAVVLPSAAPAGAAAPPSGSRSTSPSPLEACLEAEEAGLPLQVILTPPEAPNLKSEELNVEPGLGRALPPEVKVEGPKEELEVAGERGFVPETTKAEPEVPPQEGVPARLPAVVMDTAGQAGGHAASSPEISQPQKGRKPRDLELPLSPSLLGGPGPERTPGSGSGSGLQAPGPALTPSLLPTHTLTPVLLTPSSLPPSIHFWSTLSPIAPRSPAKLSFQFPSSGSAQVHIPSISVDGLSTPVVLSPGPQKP
# Outline: as §1
# GABPA = target: T3, GABPA (Homo sapiens, UniProt Q06546 1-454); settings: protein: recombinant; tags: N-terminal GST; dsDNA, one strand shown
# T3 sequence: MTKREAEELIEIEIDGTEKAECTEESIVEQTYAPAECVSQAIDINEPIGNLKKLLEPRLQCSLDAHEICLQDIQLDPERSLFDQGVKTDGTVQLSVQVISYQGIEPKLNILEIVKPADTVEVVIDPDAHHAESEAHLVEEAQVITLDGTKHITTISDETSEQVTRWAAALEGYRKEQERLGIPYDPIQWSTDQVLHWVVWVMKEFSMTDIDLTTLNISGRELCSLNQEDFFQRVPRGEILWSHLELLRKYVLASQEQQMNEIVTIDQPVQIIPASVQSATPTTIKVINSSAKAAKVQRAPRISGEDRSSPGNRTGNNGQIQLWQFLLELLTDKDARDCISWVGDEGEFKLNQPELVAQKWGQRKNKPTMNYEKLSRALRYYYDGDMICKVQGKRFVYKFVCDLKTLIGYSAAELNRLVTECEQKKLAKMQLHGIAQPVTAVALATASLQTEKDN
# Outline: as §1
# ERG = target: T4, ERG (Homo sapiens, UniProt P11308 1-479); settings: protein: recombinant; tags: N-terminal GST; dsDNA, one strand shown
# T4 sequence: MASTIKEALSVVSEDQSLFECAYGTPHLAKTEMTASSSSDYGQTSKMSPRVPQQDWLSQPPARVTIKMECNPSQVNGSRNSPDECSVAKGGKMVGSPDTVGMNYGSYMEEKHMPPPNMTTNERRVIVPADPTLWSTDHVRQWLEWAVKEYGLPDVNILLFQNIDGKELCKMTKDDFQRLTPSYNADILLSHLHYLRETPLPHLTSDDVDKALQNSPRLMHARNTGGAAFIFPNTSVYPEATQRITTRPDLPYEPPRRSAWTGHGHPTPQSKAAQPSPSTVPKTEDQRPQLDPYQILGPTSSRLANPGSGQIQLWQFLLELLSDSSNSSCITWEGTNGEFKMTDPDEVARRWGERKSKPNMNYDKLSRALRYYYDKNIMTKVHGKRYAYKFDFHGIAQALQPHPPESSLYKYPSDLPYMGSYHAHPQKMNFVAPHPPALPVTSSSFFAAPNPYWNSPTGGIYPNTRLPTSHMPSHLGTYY
# Outline: as §1
# ELF1 = ELF1 (Homo sapiens, UniProt P32519 1-619); settings: protein: recombinant; tags: N-terminal GST; dsDNA, one strand shown
# Outline: as §1
# EHF = target: T5, EHF (Homo sapiens, UniProt Q9NZC4 1-300); settings: protein: recombinant; tags: N-terminal GST; dsDNA, one strand shown
# T5 sequence: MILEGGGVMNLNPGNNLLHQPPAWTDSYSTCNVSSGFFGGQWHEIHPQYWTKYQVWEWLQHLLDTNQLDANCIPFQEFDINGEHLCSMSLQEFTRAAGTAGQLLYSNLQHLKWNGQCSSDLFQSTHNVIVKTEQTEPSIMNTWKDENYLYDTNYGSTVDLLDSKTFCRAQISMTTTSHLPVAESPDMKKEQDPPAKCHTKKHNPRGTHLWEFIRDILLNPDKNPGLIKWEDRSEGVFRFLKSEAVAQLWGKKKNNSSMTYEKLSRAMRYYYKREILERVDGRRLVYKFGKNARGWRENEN
# Outline: as §1
# SPI1 = SPI1 (Homo sapiens, UniProt P17947 1-270); settings: protein: recombinant; tags: N-terminal GST; dsDNA, one strand shown
# Outline: as §1
# SPIB = SPIB (Homo sapiens, UniProt Q01892 1-262); settings: protein: recombinant; tags: N-terminal GST; dsDNA, one strand shown
# Outline: as §1
# FEV = target: T6, FEV (Homo sapiens, UniProt Q99581 1-238); settings: protein: recombinant; tags: N-terminal GST; dsDNA, one strand shown
# T6 sequence: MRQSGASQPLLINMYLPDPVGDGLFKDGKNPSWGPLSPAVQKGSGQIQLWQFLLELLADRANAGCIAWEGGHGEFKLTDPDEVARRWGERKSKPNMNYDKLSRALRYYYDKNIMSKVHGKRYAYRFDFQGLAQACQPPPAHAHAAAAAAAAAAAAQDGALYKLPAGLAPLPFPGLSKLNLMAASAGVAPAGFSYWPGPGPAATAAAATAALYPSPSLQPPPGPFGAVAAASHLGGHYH
# Outline: as §1
# ETV5 = ETV5 (Homo sapiens, UniProt P41161 1-510); settings: protein: recombinant; tags: N-terminal GST; dsDNA, one strand shown
# Outline: as §1
# HSF1 = HSF1 (Homo sapiens, UniProt Q00613 1-529); settings: protein: recombinant; tags: N-terminal GST; chain copies: 3; dsDNA, one strand shown
# Outline: as §1
# ELF4 = ELF4 (Homo sapiens, UniProt Q99607 1-663); settings: protein: recombinant; tags: N-terminal GST; dsDNA, one strand shown
# Outline: as §1
# ELK4 = target: T7, ELK4 (Homo sapiens, UniProt P28324-2 1-405); settings: protein: recombinant; tags: N-terminal GST; dsDNA, one strand shown
# T7 sequence: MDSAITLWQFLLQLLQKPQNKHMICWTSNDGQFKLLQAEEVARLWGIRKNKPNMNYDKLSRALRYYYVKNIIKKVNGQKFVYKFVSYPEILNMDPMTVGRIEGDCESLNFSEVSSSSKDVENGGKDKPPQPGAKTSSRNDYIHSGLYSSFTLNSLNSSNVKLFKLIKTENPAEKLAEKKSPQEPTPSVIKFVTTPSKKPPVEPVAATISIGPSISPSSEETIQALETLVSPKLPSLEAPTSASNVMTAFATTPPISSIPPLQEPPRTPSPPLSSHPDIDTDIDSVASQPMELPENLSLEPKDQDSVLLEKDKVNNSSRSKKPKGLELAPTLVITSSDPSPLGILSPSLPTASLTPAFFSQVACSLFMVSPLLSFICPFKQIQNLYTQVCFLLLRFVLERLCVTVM
# Outline: as §1
# ETV2 = target: T8, ETV2 (Homo sapiens, UniProt O00321 1-342); settings: protein: recombinant; tags: N-terminal GST; dsDNA, one strand shown
# T8 sequence: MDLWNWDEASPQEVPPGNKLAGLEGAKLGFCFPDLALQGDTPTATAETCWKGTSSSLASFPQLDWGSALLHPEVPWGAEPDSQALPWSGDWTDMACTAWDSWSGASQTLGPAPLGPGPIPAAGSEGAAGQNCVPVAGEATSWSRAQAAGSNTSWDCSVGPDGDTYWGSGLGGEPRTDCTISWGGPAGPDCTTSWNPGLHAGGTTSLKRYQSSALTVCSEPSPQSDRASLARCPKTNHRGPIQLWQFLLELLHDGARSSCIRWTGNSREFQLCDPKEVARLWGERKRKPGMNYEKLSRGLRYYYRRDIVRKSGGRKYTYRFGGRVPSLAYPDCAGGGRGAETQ
# Outline: as §1
# ELF3 = target: T9, ELF3 (Homo sapiens, UniProt P78545 1-371); settings: protein: recombinant; tags: N-terminal GST; dsDNA, one strand shown
# T9 sequence: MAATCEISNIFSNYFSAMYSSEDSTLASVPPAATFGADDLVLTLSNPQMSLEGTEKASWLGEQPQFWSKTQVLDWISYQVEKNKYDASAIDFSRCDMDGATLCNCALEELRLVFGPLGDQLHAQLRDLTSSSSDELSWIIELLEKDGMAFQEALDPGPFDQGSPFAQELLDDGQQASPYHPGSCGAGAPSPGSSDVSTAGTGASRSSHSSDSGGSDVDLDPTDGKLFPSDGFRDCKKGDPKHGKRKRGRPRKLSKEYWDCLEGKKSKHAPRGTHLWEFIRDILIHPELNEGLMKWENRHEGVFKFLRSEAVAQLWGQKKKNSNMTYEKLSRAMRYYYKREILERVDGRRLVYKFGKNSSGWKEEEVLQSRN
# Outline: as §1
# ETV1 = ETV1 (Homo sapiens, UniProt P50549 1-477); settings: protein: recombinant; tags: N-terminal GST; dsDNA, one strand shown
# Outline: as §1
# CRX = CRX (Homo sapiens, UniProt O43186 1-299); settings: protein: recombinant; tags: N-terminal GST; dsDNA, one strand shown
# Outline: as §1
# Sequence of HSF1 (Q00613 whole entry): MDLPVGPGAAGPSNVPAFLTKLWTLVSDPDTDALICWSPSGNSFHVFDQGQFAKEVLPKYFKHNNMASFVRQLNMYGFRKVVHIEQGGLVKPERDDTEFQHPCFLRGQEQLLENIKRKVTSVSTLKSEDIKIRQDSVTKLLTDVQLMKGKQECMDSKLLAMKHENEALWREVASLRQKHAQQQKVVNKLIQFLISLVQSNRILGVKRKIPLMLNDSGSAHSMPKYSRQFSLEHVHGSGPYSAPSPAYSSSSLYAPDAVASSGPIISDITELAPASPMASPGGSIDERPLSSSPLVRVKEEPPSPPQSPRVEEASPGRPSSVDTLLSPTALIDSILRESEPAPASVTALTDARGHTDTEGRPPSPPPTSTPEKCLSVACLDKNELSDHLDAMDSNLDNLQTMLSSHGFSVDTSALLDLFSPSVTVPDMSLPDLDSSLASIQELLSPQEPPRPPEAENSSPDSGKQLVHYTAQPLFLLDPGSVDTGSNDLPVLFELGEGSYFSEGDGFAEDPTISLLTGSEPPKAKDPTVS
# Sequence of ELF4 (Q99607 whole entry): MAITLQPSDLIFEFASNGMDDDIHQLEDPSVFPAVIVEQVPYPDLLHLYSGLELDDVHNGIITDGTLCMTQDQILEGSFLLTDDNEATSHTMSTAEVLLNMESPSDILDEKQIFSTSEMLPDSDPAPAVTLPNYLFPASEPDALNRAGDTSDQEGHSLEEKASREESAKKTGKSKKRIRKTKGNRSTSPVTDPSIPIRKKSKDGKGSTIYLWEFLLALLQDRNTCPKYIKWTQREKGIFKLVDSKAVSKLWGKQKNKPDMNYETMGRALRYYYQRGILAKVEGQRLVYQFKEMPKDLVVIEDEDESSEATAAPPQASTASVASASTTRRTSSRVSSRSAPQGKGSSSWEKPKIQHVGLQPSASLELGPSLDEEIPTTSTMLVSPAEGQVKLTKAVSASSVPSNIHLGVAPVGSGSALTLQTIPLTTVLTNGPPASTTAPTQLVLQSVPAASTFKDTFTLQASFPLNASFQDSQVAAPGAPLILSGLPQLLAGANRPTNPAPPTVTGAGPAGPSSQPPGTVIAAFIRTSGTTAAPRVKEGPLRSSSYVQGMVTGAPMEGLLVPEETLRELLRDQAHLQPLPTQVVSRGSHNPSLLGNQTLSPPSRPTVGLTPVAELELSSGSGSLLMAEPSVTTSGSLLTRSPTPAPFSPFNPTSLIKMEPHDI
# Sequence of ELF1 (P32519 whole entry): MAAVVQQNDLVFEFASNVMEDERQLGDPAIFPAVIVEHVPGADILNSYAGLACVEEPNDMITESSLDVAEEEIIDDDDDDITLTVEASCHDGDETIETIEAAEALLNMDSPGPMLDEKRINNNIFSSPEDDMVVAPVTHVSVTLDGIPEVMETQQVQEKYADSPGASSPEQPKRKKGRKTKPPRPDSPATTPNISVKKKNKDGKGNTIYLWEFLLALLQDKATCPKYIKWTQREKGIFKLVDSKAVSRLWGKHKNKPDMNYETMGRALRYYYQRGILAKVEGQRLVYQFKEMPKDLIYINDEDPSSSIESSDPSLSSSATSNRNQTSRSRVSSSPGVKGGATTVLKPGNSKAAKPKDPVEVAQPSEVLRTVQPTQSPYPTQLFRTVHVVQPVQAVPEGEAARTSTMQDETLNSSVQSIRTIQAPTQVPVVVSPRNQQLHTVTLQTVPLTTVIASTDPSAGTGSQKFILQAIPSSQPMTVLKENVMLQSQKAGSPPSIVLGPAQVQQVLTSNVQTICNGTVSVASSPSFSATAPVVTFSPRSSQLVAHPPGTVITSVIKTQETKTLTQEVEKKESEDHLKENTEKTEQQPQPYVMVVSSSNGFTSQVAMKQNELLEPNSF
# Sequence of ETV5 (P41161 whole entry): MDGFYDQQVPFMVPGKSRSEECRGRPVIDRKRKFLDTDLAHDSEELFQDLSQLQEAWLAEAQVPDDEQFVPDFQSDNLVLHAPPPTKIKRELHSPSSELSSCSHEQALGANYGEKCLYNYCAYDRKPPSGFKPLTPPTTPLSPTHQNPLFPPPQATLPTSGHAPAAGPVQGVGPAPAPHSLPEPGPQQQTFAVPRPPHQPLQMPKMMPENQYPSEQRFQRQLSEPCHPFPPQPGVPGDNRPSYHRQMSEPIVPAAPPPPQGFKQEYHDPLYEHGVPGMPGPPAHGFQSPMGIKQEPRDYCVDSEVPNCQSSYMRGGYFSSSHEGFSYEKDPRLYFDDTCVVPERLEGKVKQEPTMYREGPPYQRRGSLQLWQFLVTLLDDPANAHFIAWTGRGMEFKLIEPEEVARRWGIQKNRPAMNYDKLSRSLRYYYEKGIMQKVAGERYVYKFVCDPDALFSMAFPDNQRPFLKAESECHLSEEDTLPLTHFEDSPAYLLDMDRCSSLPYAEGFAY
# Sequence of ETV1 (P50549 whole entry): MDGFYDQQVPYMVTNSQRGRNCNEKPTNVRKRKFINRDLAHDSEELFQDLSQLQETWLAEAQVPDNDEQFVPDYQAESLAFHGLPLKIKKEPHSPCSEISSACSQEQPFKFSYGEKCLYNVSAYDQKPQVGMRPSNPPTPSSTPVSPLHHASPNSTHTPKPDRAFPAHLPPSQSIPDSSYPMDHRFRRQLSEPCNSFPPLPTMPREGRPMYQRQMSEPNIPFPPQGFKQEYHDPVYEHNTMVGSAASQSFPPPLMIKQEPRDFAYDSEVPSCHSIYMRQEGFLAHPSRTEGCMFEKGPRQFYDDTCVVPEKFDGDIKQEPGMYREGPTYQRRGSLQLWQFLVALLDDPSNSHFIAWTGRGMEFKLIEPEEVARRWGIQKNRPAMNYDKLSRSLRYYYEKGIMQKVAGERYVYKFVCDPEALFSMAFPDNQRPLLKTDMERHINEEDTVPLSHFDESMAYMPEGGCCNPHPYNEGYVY
# Sequence of SPIB (Q01892 whole entry): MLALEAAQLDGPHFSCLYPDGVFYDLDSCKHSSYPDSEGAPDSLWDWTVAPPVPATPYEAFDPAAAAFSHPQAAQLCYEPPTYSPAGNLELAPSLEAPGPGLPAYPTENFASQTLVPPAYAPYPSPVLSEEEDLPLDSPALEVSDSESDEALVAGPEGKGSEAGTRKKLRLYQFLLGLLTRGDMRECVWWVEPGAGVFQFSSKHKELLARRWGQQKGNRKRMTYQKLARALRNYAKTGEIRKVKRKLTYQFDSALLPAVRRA
# Sequence of CRX (O43186 whole entry): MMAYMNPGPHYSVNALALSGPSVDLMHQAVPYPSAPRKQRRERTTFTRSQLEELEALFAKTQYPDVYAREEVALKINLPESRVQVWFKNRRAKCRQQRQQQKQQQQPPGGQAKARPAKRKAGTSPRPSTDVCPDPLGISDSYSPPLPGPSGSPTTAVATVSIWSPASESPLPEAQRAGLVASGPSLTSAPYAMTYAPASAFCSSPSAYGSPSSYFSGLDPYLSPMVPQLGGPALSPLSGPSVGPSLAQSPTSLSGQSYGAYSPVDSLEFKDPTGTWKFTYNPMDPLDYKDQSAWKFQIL
Sequence,binding signal (FLI1),binding signal (ELK1),binding signal (GABPA),binding signal (ERG),binding signal (ELF1),binding signal (EHF),binding signal (SPI1),binding signal (SPIB),binding signal (FEV),binding signal (ETV5),binding signal (HSF1),binding signal (ELF4),binding signal (ELK4),binding signal (ETV2),binding signal (ELF3),binding signal (ETV1),binding signal (CRX)
TGACGA,"1.06 fold enrichment (6-mer frequency, TF over GST control)","1.12 fold enrichment (6-mer frequency, TF over GST control)","1.21 fold enrichment (6-mer frequency, TF over GST control)","1.07 fold enrichment (6-mer frequency, TF over GST control)","1.14 fold enrichment (6-mer frequency, TF over GST control)","1.04 fold enrichment (6-mer frequency, TF over GST control)","1.03 fold enrichment (6-mer frequency, TF over GST control)","1.17 fold enrichment (6-mer frequency, TF over GST control)","1.05 fold enrichment (6-mer frequency, TF over GST control)","1.13 fold enrichment (6-mer frequency, TF over GST control)","1.01 fold enrichment (6-mer frequency, TF over GST control)","1.11 fold enrichment (6-mer frequency, TF over GST control)","1.18 fold enrichment (6-mer frequency, TF over GST control)","1.15 fold enrichment (6-mer frequency, TF over GST control)","1.08 fold enrichment (6-mer frequency, TF over GST control)","1.04 fold enrichment (6-mer frequency, TF over GST control)",
AGATAA,"1.09 fold enrichment (6-mer frequency, TF over GST control)","1.07 fold enrichment (6-mer frequency, TF over GST control)","1.09 fold enrichment (6-mer frequency, TF over GST control)",,"1.01 fold enrichment (6-mer frequency, TF over GST control)","1.03 fold enrichment (6-mer frequency, TF over GST control)","1.01 fold enrichment (6-mer frequency, TF over GST control)","1.12 fold enrichment (6-mer frequency, TF over GST control)","1.01 fold enrichment (6-mer frequency, TF over GST control)","1.01 fold enrichment (6-mer frequency, TF over GST control)","1.68 fold enrichment (6-mer frequency, TF over GST control)","1.09 fold enrichment (6-mer frequency, TF over GST control)","1.08 fold enrichment (6-mer frequency, TF over GST control)","1.17 fold enrichment (6-mer frequency, TF over GST control)",,"1.04 fold enrichment (6-mer frequency, TF over GST control)","2 fold enrichment (6-mer frequency, TF over GST control)"
